Source: PubChem BioAssay
Giardia killer: kills Giardia lamblia; 0.15% of 340,000 active; activity change, % at 7.66 µM, hits read low; Giardia lamblia trophozoite viability; AID 540267; in the data active = activity change below about -80%; inconclusive = between about -30% and that limit;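 also: parasites exposed to compound for two days anaerobically before the ATP read; % is scaled to controls: 0 for no effect and ±100 for the full control effect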
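Media and compound were dispensed first, then trophozoites at 100 cells/well; plates sat 48 hrs at 37 deg C without oxygen before ATP luminescence reagent was added and read after 15-30 min at room temperature.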
CCT modulator: cytosolic chaperonin activity modulation; purified chaperonin ATPase assay, HTRF ADP detection, 30 min; activity change, % (concentration not given with the values), hits read low; 0.3% of 360,000 active; AID 651819; in the data active = activity change below about -30%; also: % is scaled to controls: 0 for no effect and ±100 for the full control effect
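TRiC at 40 or 20 nM final (batch-dependent) in 30 mM Tris pH 7.4, 100 mM KCl, 5 mM MgCl2, 1 mM DTT, with compound at single 76 uM and 10 uM ATP, 30 min at 37 deg C. ADP detected by HTRF Transcreener, 665/615 ratio.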
Rango-impB inh: prevents formation of the Rango-importin beta complex | Rango CFP/YFP FRET sensor + importin beta, 45 min | Potency, µM (titrated, usually from 92.2 µM), for inactives: at the top dose inhibition of complex formation | 0.031% of 340,000 active | AID 540263;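 also: potency is read from the fitted curve at half-maximal effect; 0% = DMSO wells and 100% = buffer wells lacking importin beta; nearly all actives have a fitted effect of over 15% in size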
Target sequence (Q14974 whole entry, looked up): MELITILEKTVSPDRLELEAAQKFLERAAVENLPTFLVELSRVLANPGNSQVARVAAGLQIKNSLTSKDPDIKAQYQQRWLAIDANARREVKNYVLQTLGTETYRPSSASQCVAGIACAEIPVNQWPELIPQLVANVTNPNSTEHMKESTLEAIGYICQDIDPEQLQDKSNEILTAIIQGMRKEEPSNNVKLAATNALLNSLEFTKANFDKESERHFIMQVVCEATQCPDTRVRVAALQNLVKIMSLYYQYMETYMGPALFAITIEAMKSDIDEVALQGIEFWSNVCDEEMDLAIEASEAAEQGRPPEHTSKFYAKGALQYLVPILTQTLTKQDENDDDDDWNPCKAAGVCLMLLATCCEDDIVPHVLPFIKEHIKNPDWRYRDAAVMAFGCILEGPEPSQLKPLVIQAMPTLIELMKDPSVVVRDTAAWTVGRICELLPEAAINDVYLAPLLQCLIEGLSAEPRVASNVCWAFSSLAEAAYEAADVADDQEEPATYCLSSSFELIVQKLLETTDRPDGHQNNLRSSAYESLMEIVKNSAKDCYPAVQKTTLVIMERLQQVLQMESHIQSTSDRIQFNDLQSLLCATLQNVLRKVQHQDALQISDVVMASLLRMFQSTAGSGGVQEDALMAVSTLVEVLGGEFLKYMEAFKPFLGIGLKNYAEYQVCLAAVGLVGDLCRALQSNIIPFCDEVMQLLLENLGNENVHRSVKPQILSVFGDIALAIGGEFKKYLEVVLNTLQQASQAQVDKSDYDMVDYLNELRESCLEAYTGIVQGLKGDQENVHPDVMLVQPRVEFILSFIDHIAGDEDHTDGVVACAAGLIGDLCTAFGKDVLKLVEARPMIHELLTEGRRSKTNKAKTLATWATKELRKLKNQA
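FRET biosensor Rango (snurportin 1 IBB between N-terminal EYFP and C-terminal Cerulean), 50 nM in PBS/1 mM DTT/0.02% Tween-20/0.1% BSA, preincubated 5 min RT with compound; 0.125 microM importin beta added, 45 min RT, CFP/YFP FRET ratio read.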
Rango release inh: inhibition of RanGTP-driven Rango-importin beta dissociation; Potency, µM (doses to about 46.1 µM), inactives show top-dose activity change, negative = inhibition; 0.071% of 340,000 active; AID 540253; Biochemical FRET Rango-importin beta, RanGTP-induced dissociation; also: potency is read from the fitted curve at half-maximal effect; % of control where 0% means no effect; nearly all actives have a fitted effect of over 45% in size
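FRET read at 45 min, room temperature: inhibitors block the CFP/YFP signal rise when RanGTP (0.6 uM Ran, 2 mM GTP, 0.2 uM RCC1) frees Rango (0.1 uM) from importin beta (0.25 uM). Pre-read after 5 min compound exposure flags interference.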
MmCpn inh: inhibitors of Methanococcus maripaludis chaperonin TRiC (MmCpn). purified Mm-Cpn ATPase, ADP Transcreener TR-FRET. Potency, µM (titrated, usually from 76.9 µM), for the others: top-dose activity, negative = inhibition, hits mostly inhibitors. 0.031% of 330,000 active; active = well fitted inhibition curve with a large enough effect; inconclusive = small, poorly fitted or top-dose-only effect; also: potency is read from the fitted curve at half-maximal effect; % is scaled to controls: 0 for no effect and ±100 for the full control effect; nearly all actives have a fitted effect of over 80% in size
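Purified archaeal chaperonin (25 nM final) was preincubated with compound for 10 min at 37°C, then ATP (10 uM final) was added for 30 min at 37°C in Tris pH 7.4/KCl/MgCl2/DTT buffer. ADP was quantified by HTRF Transcreener TR-FRET.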
Active calls of the source: *; u = inconclusive; x = no result shown; [ ] = dose if it differs, or a comment. A selection: hits, their analogues and other compounds. The true share with any hit is near 0.53%. Unless noted, calls follow the shape of the full dose curve.

SMILES	Giardia killer	CCT modulator	Rango-impB inh	Rango release inh	MmCpn inh
Cc1onc(-c2ccccc2)c1C(=O)OCC(=O)Nc1ccc2c(c1)OCO2	22.3	-43.3*	3.6%	-7.8%	-1.0%
CCCN(CCC)c1nc(N)nc(C#N)n1	7.0	x	x	x	x
Cc1ccc(/C=C2\Sc3ccccc3C2=O)s1	-11.8	-0.8	u	2.91µM*	0.1%
Cc1ccc(C(=O)c2c3ccc(C(F)(F)F)cc3[n+]([O-])n2CCCN)cc1	-89.8*	0.1	3.5%	26.6%	-2.1%
CC(C)c1ccc(N(CC(=O)N2CCN(Cc3ccccc3)CC2)S(C)(=O)=O)cc1	8.1	-94.7*	1.3%	1.1%	-1.6%
COc1ccccc1Nc1ncccc1[N+](=O)[O-]	-2.1	-48.5*	-0.5%	19.2%	-1.0%
CCN1CCc2c(sc(NC(=S)NC(=O)c3cccc(F)c3)c2C(N)=O)C1	1.4	x	x	x	x
Cc1ccc(S(=O)(=O)N2CCN(c3nc(-c4ncccn4)nc4ccccc34)CC2)cc1	7.3	x	x	x	x
CCOc1[nH]c(/N=C/c2ccc(OC)cc2)c(C#N)c1C#N	-1.4	x	x	x	x
COc1ccc2c(Cl)c(C(=O)N/N=C/c3ccncc3)sc2c1	7.5	1.8	0.6%	20.0%	-3.5%
COc1ccc(-c2cc(C3C4C=CCCC4(C)C(=O)N3Cc3ccccc3)ccc2F)cc1 (configuration not stated)	7.3	x	x	x	x
CCN(CC)/[N+]([O-])=N/Oc1cc(O/N=[N+](\[O-])N(C)C)c([N+](=O)[O-])cc1[N+](=O)[O-]	-6.0	x	x	x	x
Cc1ccccc1OCC(=O)NCC(=O)OCC(=O)c1ccc(F)cc1	10.8	x	x	x	x
CCCN1CCC(NC(=O)CCc2nnc(-c3ccccc3)o2)CC1	-19.4	-70.0*	-4.5%	-19.0%	0.4%
COC(=O)c1ccccc1NC(=O)COc1ccccc1[N+](=O)[O-]	6.7	-4.4	1.4%	-0.4%	-0.9%
c1ccc2c(NCCc3c[nH]c4ccccc34)c3ccccc3nc2c1	-12.1	-2.7	u	14.6µM*[inhibitor]	-0.1%
CCN(CC)CCC(c1cc(OC)c(OC)c(OC)c1)c1c(OC)cc(OC)c2c1OC(=O)CC2c1ccc(N(C)C)cc1 (configuration not stated)	0.6	x	x	x	x
O=C(NCCN1CCOCC1)c1c(O)nc2ccccn2c1=O	1.5	-71.5*	u	12.3%	-1.8%
CC(C)(C)OC(=O)N1CCN(c2nc(-c3cccs3)nc3ccccc23)CC1	-29.5	x	x	x	x
Cc1ccc(-c2nnc(-c3cccc(NC(=O)c4cccs4)c3)o2)cc1	-17.6	-44.3*	-0.3%	10.8%	1.3%
Cc1ccc(F)cc1NCC(=O)Nc1ccc(Cl)cc1F	-23.1	-46.6*	-1.2%	0.4%	1.1%
COc1ccc(C2C3=C(NCCN=C3c3ccccc3)C(=O)N2c2ccccc2)c(OC)c1 (configuration not stated)	31.6	-59.6*	4.1%	-12.0%	-2.7%
CC1CCc2nc(-c3cc4ccc(O)cc4oc3=O)sc2C1 (configuration not stated)	-10.7	x	x	x	x
COc1ccc(-c2nc3ccccn3c2Nc2ccccc2C)cc1	2.9	x	x	x	x
N#Cc1nc(-c2ccc(OCc3ccccc3)cc2)oc1NCc1cccnc1	-15.8	-35.9*	-3.5%	1.1%	-0.2%
SMILES	Giardia killer	CCT modulator	Rango-impB inh	Rango release inh	MmCpn inh
Cc1nn(CC(=O)N2CCc3ccccc3C2)c(C)c1Cl	-3.8	-79.9*	0.9%	-14.4%	3.7%
Nc1nc(NCc2ccc(Cl)cc2)c2[nH]cnc2n1	-4.5	x	x	x	x
COc1ccc(-c2oc3ccccc3c2C(=O)OCc2ccccc2)cc1	6.2	-33.3*	0.2%	-7.1%	-1.4%
Cc1ccc(C)c(NC(=O)NNC(=O)c2cc3occc3[nH]2)c1	-6.9	-2.9	-0.2%	4.3%	-1.1%
Cc1ccc(/C=C/C(=O)c2ccc([N+](=O)[O-])o2)cc1	-1.2	-0.9	0.2%	1.0%	0.7%
COc1ccc(OC)c(NC(=O)NNC(=O)c2cc3occc3[nH]2)c1	-4.4	-68.3*	0.8%	0.8%	2.5%
COc1cc(NC(=O)c2cccs2)c(OC)cc1NC(=O)c1cccs1	-5.6	-3.9	u	18.4µM*	x
CC(=O)N1CCN(c2c(F)c(F)c(C(F)(F)F)c(F)c2F)CC1	5.3	-38.0*	1.0%	2.5%	0.1%
